Experimental data from paper PMC7862700, “An all-to-all approach to the identification of sequence-specific readers for epigenetic DNA modifications on cytosine”.

How the values were obtained:
Test in all cases: DAPPL (digital affinity profiling via proximity ligation, sequencing); 10 mM Tris-HCl pH 7.5, 50 mM NaCl, 1 mM DTT, 4% glycerol, room temperature, 30 min; GST-TFs on glutathione beads, 16-mer random dsDNA library, 0.1% formaldehyde crosslink after washing; high values mean tight binding
Details in all cases: protein: recombinant; tags: N-terminal GST; dsDNA, one strand shown
[1] = molecular target: T1, FLI1 (Homo sapiens, UniProt Q01543 1-452)
T1 sequence: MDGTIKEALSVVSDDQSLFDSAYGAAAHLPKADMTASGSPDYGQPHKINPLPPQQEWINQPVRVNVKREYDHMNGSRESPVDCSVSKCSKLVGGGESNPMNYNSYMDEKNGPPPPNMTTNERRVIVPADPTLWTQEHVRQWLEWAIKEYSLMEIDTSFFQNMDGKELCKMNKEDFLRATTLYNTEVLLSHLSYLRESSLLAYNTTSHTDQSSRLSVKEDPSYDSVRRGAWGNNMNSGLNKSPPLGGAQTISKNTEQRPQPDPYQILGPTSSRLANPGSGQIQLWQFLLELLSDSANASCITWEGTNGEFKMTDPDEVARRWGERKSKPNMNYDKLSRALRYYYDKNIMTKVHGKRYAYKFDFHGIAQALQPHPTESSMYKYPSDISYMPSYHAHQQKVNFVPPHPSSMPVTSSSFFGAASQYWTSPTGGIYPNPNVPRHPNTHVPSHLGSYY
Outline: (§1)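 Each value of binding signal is a hexamer's read frequency for a factor divided by the same hexamer's frequency in the tag-only sample. Barcoded, bead-captured GST fusions of human transcription factors made in yeast were pooled with that sample and incubated with 200 nmole of a random double-stranded 16-mer DNA library in Tris/NaCl/DTT/glycerol buffer at room temperature for 30 min. Washing, 0.1% formaldehyde crosslinking, proximity ligation, PCR and Illumina NextSeq500 sequencing followed.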

[2] = molecular target: T2, ELK1 (Homo sapiens, UniProt P19419 1-428)
T2 sequence: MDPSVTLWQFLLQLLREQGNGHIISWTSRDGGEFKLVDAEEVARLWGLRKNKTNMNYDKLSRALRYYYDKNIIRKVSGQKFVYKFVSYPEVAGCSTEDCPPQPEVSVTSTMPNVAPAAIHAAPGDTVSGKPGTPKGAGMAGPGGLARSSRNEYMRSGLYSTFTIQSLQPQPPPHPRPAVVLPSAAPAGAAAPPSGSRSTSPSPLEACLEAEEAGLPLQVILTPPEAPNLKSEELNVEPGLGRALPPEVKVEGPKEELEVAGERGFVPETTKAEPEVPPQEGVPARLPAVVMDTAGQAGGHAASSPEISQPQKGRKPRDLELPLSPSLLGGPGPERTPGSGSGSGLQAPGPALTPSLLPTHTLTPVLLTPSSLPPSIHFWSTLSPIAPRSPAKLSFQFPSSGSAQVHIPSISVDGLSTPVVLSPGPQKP
Outline: as §1

[3] = molecular target: T3, GABPA (Homo sapiens, UniProt Q06546 1-454)
T3 sequence: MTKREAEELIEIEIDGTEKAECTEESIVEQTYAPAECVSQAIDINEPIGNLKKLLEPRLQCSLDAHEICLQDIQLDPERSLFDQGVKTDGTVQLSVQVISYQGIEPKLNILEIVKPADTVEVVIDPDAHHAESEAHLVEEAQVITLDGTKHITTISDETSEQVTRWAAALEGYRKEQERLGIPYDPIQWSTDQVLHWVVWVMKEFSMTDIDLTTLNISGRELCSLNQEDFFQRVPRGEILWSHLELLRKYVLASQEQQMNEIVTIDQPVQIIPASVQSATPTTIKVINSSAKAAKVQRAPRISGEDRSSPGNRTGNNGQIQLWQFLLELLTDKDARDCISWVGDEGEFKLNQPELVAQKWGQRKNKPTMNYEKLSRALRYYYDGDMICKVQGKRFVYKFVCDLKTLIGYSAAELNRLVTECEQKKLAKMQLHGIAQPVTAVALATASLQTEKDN
Outline: as §1

[4] = molecular target: T4, ERG (Homo sapiens, UniProt P11308 1-479)
T4 sequence: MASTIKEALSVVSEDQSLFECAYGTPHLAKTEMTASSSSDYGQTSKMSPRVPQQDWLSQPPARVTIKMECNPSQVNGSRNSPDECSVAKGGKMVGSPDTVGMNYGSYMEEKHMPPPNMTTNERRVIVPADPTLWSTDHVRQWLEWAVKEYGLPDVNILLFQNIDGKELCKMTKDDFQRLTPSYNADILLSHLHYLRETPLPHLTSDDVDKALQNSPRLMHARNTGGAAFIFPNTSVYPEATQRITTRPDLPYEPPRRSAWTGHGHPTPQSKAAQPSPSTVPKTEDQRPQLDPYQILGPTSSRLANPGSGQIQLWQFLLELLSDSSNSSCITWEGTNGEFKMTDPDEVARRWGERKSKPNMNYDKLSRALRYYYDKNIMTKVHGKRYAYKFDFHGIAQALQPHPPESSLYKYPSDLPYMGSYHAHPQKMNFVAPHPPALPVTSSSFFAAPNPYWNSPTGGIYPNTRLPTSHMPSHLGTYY
Outline: as §1

[5] = molecular target: ELF1 (Homo sapiens, UniProt P32519 1-619)
Outline: as §1

[6] = molecular target: T5, EHF (Homo sapiens, UniProt Q9NZC4 1-300)
T5 sequence: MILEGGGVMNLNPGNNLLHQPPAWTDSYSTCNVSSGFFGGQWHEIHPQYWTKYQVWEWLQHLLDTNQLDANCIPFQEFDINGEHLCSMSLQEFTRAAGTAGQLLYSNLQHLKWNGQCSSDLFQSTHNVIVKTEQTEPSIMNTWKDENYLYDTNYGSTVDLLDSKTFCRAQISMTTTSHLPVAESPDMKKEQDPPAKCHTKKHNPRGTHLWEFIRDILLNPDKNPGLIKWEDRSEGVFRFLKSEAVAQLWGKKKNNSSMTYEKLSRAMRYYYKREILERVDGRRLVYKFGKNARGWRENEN
Outline: as §1

[7] = molecular target: SPI1 (Homo sapiens, UniProt P17947 1-270)
Outline: as §1

[8] = molecular target: SPIB (Homo sapiens, UniProt Q01892 1-262)
Outline: as §1

[9] = molecular target: T6, ELK3 (Homo sapiens, UniProt P41970 1-407)
T6 sequence: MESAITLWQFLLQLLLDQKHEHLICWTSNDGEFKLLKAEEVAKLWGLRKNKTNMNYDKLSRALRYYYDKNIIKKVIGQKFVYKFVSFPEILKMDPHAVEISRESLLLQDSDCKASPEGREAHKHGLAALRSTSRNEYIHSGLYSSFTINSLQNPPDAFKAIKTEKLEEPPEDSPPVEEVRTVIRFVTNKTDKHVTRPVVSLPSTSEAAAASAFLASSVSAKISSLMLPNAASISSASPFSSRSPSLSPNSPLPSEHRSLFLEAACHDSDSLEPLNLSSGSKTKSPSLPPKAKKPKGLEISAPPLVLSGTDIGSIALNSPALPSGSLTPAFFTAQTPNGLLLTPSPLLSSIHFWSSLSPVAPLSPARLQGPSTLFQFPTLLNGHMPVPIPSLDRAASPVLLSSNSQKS
Outline: as §1

ELF1, sequence (P32519 whole entry): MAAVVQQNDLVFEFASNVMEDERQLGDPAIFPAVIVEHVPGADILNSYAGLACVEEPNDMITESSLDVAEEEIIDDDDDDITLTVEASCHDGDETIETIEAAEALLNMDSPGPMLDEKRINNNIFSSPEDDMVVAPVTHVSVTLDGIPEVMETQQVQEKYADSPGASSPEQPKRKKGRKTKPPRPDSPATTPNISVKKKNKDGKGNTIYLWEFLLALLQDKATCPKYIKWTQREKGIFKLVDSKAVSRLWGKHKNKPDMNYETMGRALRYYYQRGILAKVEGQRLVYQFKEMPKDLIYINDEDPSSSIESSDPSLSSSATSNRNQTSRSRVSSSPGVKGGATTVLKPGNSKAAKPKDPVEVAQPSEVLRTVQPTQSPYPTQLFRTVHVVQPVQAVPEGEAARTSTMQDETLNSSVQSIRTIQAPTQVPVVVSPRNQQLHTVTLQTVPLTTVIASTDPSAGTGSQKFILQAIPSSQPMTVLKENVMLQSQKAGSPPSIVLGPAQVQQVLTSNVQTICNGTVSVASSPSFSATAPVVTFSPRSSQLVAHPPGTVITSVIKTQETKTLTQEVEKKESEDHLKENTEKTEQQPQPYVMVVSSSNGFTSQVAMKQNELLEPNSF
SPIB, sequence (Q01892 whole entry): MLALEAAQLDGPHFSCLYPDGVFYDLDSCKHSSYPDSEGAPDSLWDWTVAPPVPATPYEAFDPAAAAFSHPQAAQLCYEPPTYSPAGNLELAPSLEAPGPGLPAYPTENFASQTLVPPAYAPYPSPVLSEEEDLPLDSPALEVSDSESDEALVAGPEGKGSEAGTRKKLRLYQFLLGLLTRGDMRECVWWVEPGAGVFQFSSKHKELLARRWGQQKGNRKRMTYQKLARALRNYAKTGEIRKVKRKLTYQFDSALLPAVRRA

| Sequence | binding signal [1] | binding signal [2] | binding signal [3] | binding signal [4] | binding signal [5] | binding signal [6] | binding signal [7] | binding signal [8] | binding signal [9] |
| --- | --- | --- | --- | --- | --- | --- | --- | --- | --- |
| ATCCCA | 1.07 fold enrichment (6-mer frequency, TF over GST control) | 1.14 fold enrichment (6-mer frequency, TF over GST control) | 1.15 fold enrichment (6-mer frequency, TF over GST control) | 1.2 fold enrichment (6-mer frequency, TF over GST control) | 1.22 fold enrichment (6-mer frequency, TF over GST control) | 1.15 fold enrichment (6-mer frequency, TF over GST control) | 1.03 fold enrichment (6-mer frequency, TF over GST control) | 1.05 fold enrichment (6-mer frequency, TF over GST control) | 1.2 fold enrichment (6-mer frequency, TF over GST control) |
| CGATCC | 1.26 fold enrichment (6-mer frequency, TF over GST control) | 1.14 fold enrichment (6-mer frequency, TF over GST control) | 1.19 fold enrichment (6-mer frequency, TF over GST control) | 1.21 fold enrichment (6-mer frequency, TF over GST control) | 1.27 fold enrichment (6-mer frequency, TF over GST control) | 1.22 fold enrichment (6-mer frequency, TF over GST control) | 1.25 fold enrichment (6-mer frequency, TF over GST control) | 1.22 fold enrichment (6-mer frequency, TF over GST control) | 1.38 fold enrichment (6-mer frequency, TF over GST control) |
| CGTTCA | 1.11 fold enrichment (6-mer frequency, TF over GST control) | 1.24 fold enrichment (6-mer frequency, TF over GST control) | 1.24 fold enrichment (6-mer frequency, TF over GST control) | 1.09 fold enrichment (6-mer frequency, TF over GST control) | 1.13 fold enrichment (6-mer frequency, TF over GST control) | 1.18 fold enrichment (6-mer frequency, TF over GST control) | 1.16 fold enrichment (6-mer frequency, TF over GST control) | 1.2 fold enrichment (6-mer frequency, TF over GST control) | 1.07 fold enrichment (6-mer frequency, TF over GST control) |
| GGAAAT | 2.51 fold enrichment (6-mer frequency, TF over GST control) | 2.64 fold enrichment (6-mer frequency, TF over GST control) | 2.39 fold enrichment (6-mer frequency, TF over GST control) | 3.22 fold enrichment (6-mer frequency, TF over GST control) | 2.39 fold enrichment (6-mer frequency, TF over GST control) | 3.06 fold enrichment (6-mer frequency, TF over GST control) | 2.6 fold enrichment (6-mer frequency, TF over GST control) | 2.88 fold enrichment (6-mer frequency, TF over GST control) | 2.69 fold enrichment (6-mer frequency, TF over GST control) |
| CGTCAC | 1.24 fold enrichment (6-mer frequency, TF over GST control) | 1.27 fold enrichment (6-mer frequency, TF over GST control) | 1.18 fold enrichment (6-mer frequency, TF over GST control) | 1.31 fold enrichment (6-mer frequency, TF over GST control) | 1.24 fold enrichment (6-mer frequency, TF over GST control) | 1.2 fold enrichment (6-mer frequency, TF over GST control) | 1.28 fold enrichment (6-mer frequency, TF over GST control) | 1.18 fold enrichment (6-mer frequency, TF over GST control) | 1.09 fold enrichment (6-mer frequency, TF over GST control) |
| GTATGC | 1.22 fold enrichment (6-mer frequency, TF over GST control) | 1.24 fold enrichment (6-mer frequency, TF over GST control) | 1.17 fold enrichment (6-mer frequency, TF over GST control) | 1.11 fold enrichment (6-mer frequency, TF over GST control) | 1.2 fold enrichment (6-mer frequency, TF over GST control) | 1.14 fold enrichment (6-mer frequency, TF over GST control) | 1.23 fold enrichment (6-mer frequency, TF over GST control) | 1.2 fold enrichment (6-mer frequency, TF over GST control) | 1.13 fold enrichment (6-mer frequency, TF over GST control) |
| CACATA | 1.14 fold enrichment (6-mer frequency, TF over GST control) | 1.14 fold enrichment (6-mer frequency, TF over GST control) | 1.11 fold enrichment (6-mer frequency, TF over GST control) | 1.14 fold enrichment (6-mer frequency, TF over GST control) | 1.18 fold enrichment (6-mer frequency, TF over GST control) | 1.13 fold enrichment (6-mer frequency, TF over GST control) | 1.11 fold enrichment (6-mer frequency, TF over GST control) | 1.06 fold enrichment (6-mer frequency, TF over GST control) | 1.17 fold enrichment (6-mer frequency, TF over GST control) |
